About 83,000 compounds went through this panel and 20% of them were active in at least one assay; those are over-represented in the sample as a whole.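 How to read the values: 0–100, growth inhibition (40 = 60% inhibited); 0, no net growth; -100 to 0, cell death (-40 = 40% of starting cells died; -100 = all dead).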 Values without a mark were called inactive. The source made the active and inactive calls. The calls were made as follows: active = growth percent below 10; inactive = the rest.
Key:
Experiment in all cases: NCI-60 one-dose screen, 48 h (100 = growth as untreated, 0 = no growth, -100 = all killed)
Conditions in all cases: 10 µM unless noted
T-47D breast = system: T-47D breast
BT-549 breast = system: BT-549 breast
MDA-MB-435 melanoma = system: MDA-MB-435 melanoma
SW-620 colon = system: SW-620 colon
MCF7 breast = system: MCF7 breast
HCT-116 colon = system: HCT-116 colon
HCC-2998 colon = system: HCC-2998 colon
KM12 colon = system: KM12 colon

Compound | growth (T-47D breast) | growth (BT-549 breast) | growth (MDA-MB-435 melanoma) | growth (SW-620 colon) | growth (MCF7 breast) | growth (HCT-116 colon) | growth (HCC-2998 colon) | growth (KM12 colon)
CC(C)CC1NC(=O)C(CCCN)NC(=O)C(C(C)C)NC(=O)C2CCCN2C(=O)C(Cc2ccccc2)NC(=O)C(CC(C)C)NC(=O)C(CCCN)NC(=O)C(C(C)C)NC(=O)C2CCCN2C(=O)C(Cc2ccccc2)NC1=O (stereo not given) | -37.2% (active) | -77.7% (active) | -83.6% (active) | -75.6% (active) | -61.5% (active) | -92.2% (active) | -36.2% (active) | -75% (active)
O=C(N/N=C/c1ccc(Cl)cc1Cl)c1ccccc1Nc1cccc(C(F)(F)F)c1 | 83.4% | -57.4% (active) | 70.7% | 84.4% | 280% | 60.7% | 88.2% | 79%
Cn1ccnc1C(=O)/C=C/c1ccc(C(=O)Nc2nc3ccccc3[nH]2)cc1 | 49.6% | 5.05% (active) | 18.8% | 5.35% (active) | 19.5% | 23.1% | 45.4% | 14.4%
Nc1ccc2c(c1)C(=O)c1cc(Cl)c(Cl)cc1-2 | 91% | 85.2% | 102% | 101% | 69.2% | 93.5% | 98% | 92.8%
CCN(CC)c1ccc(C(=C2C=CC(=[N+](CC)Cc3cccc(S(=O)(=O)O)c3)C=C2)c2ccc(N(CC)Cc3cccc(S(=O)(=O)O)c3)cc2)cc1 | 8.92% (active) | 46.6% | 41.5% | 22.9% | 52.1% | 3.12% (active) | 21% | 3.78% (active)
CC12CCC3C(=CCc4cc(O)ccc43)C1CCC2=O (stereo not given) | 104% | 99.5% | 73% | 106% | 120% | 102% | 111% | 108%
Cc1ccc2nc3c(n2c1)C(=O)C(=O)c1ccccc1-3 | -44.1% (active) | -96.4% (active) | -69.6% (active) | -80.5% (active) | -64.1% (active) | -50.4% (active) | -54% (active) | -26.6% (active)
C=C1CC[C@@H]2[C@](C)(COC(C)=O)[C@H](OC(C)=O)CC[C@@]2(C)[C@@H]1CC(NCc1ccccc1)C1=CCOC1=O (stereo not given in full) | 14.2% | 28.1% | 27.9% | 47.3% | 29.8% | 42.3% | 93.7% | 39.1%
COc1cc(/C=C2\SC(N3CCCCC3)=NC2=O)ccc1OCCCCCCOc1ccc(/C=C2\SC(N3CCCCC3)=NC2=O)cc1OC | 21.9% | -36.6% (active) | -48% (active) | -24.7% (active) | 16.6% | -64.3% (active) | -76.5% (active) | -72.1% (active)
COc1cnc2c(c1)C(=O)c1c-2n(CCCNC2=NCCS2)c(=O)c2cc(F)ccc12 | 19.1% | 13.4% | 41.8% | -22% (active) | 3.19% (active) | -75.3% (active) | 65.5% | 46.7%
COc1cc(/C=C/C(=O)C(C(=O)/C=C/c2ccc(OC(=O)CCNc3nnc(C)s3)c(OC)c2)C(=O)CCNc2nnc(C)s2)ccc1OC(=O)CCNc1nnc(C)s1 | 41.4% | -44% (active) | -27.5% (active) | -19.5% (active) | 8.2% (active) | -31.6% (active) | -46.7% (active) | -39.2% (active)
Cc1[nH]c(=O)[nH]c(=O)c1CCSSCCc1c(C)[nH]c(=O)[nH]c1=O | 96.6% | 105% | 103% | 108% | 87.2% | 101% | 102% | 101%
BrC1CC(Br)c2c1c1c(c3c2C(Br)CC3Br)C(Br)CC1Br (stereo not given) | 91.8% | 125% | 103% | 83% | 49.6% | 80.9% | 87.5% | 129%
COC(=O)c1cc2c(/C=C3/NC(=S)NC3=O)coc2n1C | 80.3% | 72.9% | 94.7% | 96.6% | 81.3% | 96.8% | 103% | 96.5%
COc1cc(-c2nnc(-c3nc(-c4cc(OC)c(OC)c(OC)c4)n4ccccc34)o2)ccc1N | 54.5% | 67.1% | 82.5% | 87% | 71.2% | 54.2% | 89.1% | 68.3%
CN1C(=O)C(C2=NN(C=O)C(c3ccc(F)cc3)C2)C(=O)N(C)C1=O (stereo not given) | 92.9% | 102% | 102% | 98.8% | 93.4% | 98.7% | 97.5% | 99.9%
COc1cc(NC(C)CCCN)c2nc(C)ccc2c1Oc1ccc(F)cc1 (stereo not given) | 87.4% | 70.5% | 104% | 67% | 62.1% | 33.9% | 21.6% | 78.9%
COc1ccc(C(=O)COc2cccc(/C=C3\COc4ccc5ccccc5c4C3=O)c2)cc1 | 32% | 1.54% (active) | 64.8% | 27.8% | 16.1% | 59.2% | 63.9% | 67.8%
N#Cc1c(-c2ccc(F)cc2)n2c(nc1=O)SC(=O)C2=O | 114% | 99.1% | 96.5% | 103% | 89.4% | 102% | 102% | 104%
COP(=O)(OC)C(c1ccccc1)(c1ccccc1)c1ccccc1 | 88.8% | 117% | 91.2% | 98.1% | 103% | 73.1% | 114% | 93.7%
CCOC(=O)Nc1ccc2c3c(cccc13)-c1ccccc1-2 | 58.7% | 26.1% | -9.66% (active) | 14.9% | 15.8% | 16.6% | 41.2% | 18.3%
O=C(C(=O)N1CCOCC1)c1cn(CCCn2cc(C(=O)C(=O)N3CCOCC3)c3ccccc32)c2ccccc12 | 94.7% | 104% | 111% | 115% | 95.4% | 98.4% | 108% | 110%
O=C1c2cccc3c([N+](=O)[O-])ccc(c23)C(=O)N1CCCCl | -48.4% [100 µM] (active) | -98.2% [100 µM] (active) | -89.3% [100 µM] (active) | -44.4% [100 µM] (active) | -65.5% [100 µM] (active) | -90.6% [100 µM] (active) | -91.9% [100 µM] (active) | -81.3% [100 µM] (active)
O=C(CC1Sc2ccccc2NC1=O)NNc1cccc(Cl)c1Cl (stereo not given) | 73% | 89.1% | 95.4% | 87.3% | 92.4% | 87% | 88.5% | 82.7%
N#Cc1ccc(-c2csc(Nc3ccc4nc5n(c(=O)c4c3)CCC5)n2)cc1 | 102% | 98.4% | 103% | 103% | 92% | 96.2% | 116% | 103%
Nc1nc(Nc2ccccc2SSc2ccccc2Nc2nc(N)nc(C(Cl)(Cl)Cl)n2)nc(C(Cl)(Cl)Cl)n1 | 15.7% | 54.2% | 82.9% | 68.1% | 75.7% | 45.8% | 111% | 43.4%
COc1cnc2c(c1)C(=O)c1c-2n(CCCN2CCNCC2)c(=O)c2cc(F)ccc12 | 9.02% (active) | 4.74% (active) | -41.3% (active) | -53.7% (active) | 11.7% | -82.5% (active) | 2.69% (active) | -13.1% (active)
COc1ccc(N2CCN(CC(=O)N3CCN(c4nnc(-c5ccc(Cl)cc5)c(-c5ccc(Cl)cc5)n4)CC3)CC2)cc1 | 31.6% | 66.1% | 57.5% | 69.2% | 37.3% | 29.2% | 51% | 44.7%
CN(C)CCCN=c1cc2c(=O)n(CCCN(C)C)c(=O)c3c(NCCCN(C)C)cc4c(O)n(CCCN(C)C)c(=O)c1c4c3-2 | -1.16% (active) | 37% | -52.8% (active) | -14.6% (active) | 0.771% (active) | -29.7% (active) | 13.8% | 3.01% (active)
O[N+]1=CC=CCC1=S.On1ccccc1=S.[Zn] | -84.9% (active) | -84% (active) | -82.8% (active) | -77.2% (active) | -75.6% (active) | -88.1% (active) | -76.3% (active) | -88.3% (active)

— PubChem BioAssay (NCI)
